Assay results taken from article PMC4552634, “A New Set of Chemical Starting Points with Plasmodium falciparum Transmission-Blocking Potential for Antimalarial Drug Discovery” (PLoS ONE, 2015).
The campaign covered roughly 13,000 compounds. About 3,200 (25%) showed an effect of 50% or more. Some of the results follow.

tested on: P. falciparum stage V gametocytes; design: BacTiter-Glo ATP luminescence viability of purified stage V gametocytes in 384-well plates, per cent inhibition versus DMSO; conditions: 48 h, 5 µM; inhibitor

Compound | % Inhibition
CCOc1ccccc1NC(=O)Nc1ccc2c(c1)CCN(C1CCC1)CC2 [TCMDC-135951] | 31.77%
Clc1ccc(Cn2nc(Br)nc2Br)c(Cl)c1 [TCMDC-125047] | -61.09%
Cn1cncc1CCN(Cc1ccc(-c2ccc(C(F)(F)F)cc2)cc1)C(=O)Cn1c(SCc2cccc(F)c2F)cc(=O)c2ccccc21 [TCMDC-141451] | 112.4%
O=C(Nc1cccc(Cl)c1Cl)N1CCc2cc3nccc(N4CCN5CCC[C@H]5C4)c3cc21 [TCMDC-140054] | -5.668%
COc1cc(-c2nc(-c3ccccc3)c(-c3ccc([N+](=O)[O-])cc3)[nH]2)cc(OC)c1O [TCMDC-125529] | -60.07%
COc1ccc(C(=O)c2ccc3[nH]cc(C4=CCN(C)CC4)c3c2)cc1 [TCMDC-137276] | -3.804%
CN(C)CCCNc1ccnc2cc(Cl)ccc12 [TCMDC-123919] | 17.18%
O=C(Nc1ccc(F)c(Cl)c1)c1cc([N+](=O)[O-])cc2cn[nH]c12 [TCMDC-123694] | -9.121%
CCOC(=O)c1c(NC(NC(=O)c2ccc(C(C)(C)C)cc2)C(Cl)(Cl)Cl)sc2c1CCCC2 (stereo not drawn) [TCMDC-125722] | 17.61%
Cc1ccc(CNC(=O)[C@H](Cc2ccccc2)Nc2cc(C)nc(NCC3CCCCC3)n2)cc1 [TCMDC-134932] | -13.97%
COc1ccc(S(=O)(=O)N(CCCN2CCN(C)CC2)Cc2csc(-c3ccc(CNCc4ccccc4)cc3)n2)cc1 [TCMDC-141599] | 65.47%
CC(C)Cc1nc2nc(N)nc(N)c2cc1C(C)C [TCMDC-137930] | 2.497%
CCCC(=O)Nc1ccc(OCCCN(Cc2ccccc2F)c2ccc(C#N)c(C(F)(F)F)c2)cc1 [TCMDC-135449] | 24.41%
Fc1ccc2[nH]c(-c3ccc(-c4ccc(CN5CCC(CCN6CCCCC6)CC5)cc4)s3)nc2c1 [TCMDC-133932] | 102.4%
Cc1c(Cc2ccc(C(C)C)cc2)cnc2nc(N)nc(N)c12 [TCMDC-138044] | 4.775%
c1ccc(CN2CCC(NCc3ccccc3-c3cccc(CNC4CCCC4)c3)CC2)cc1 [TCMDC-140472] | 106.9%
COc1ccc(-c2ccc(NC(=O)c3ccc(C#N)cc3)cc2)cc1CN1CCCC1 [TCMDC-132519] | 46.41%
Cc1cccc2nc(-c3ccc(-c4cccc(CN5CCN(c6ccc(C#N)cn6)CC5)c4)s3)[nH]c12.O=C(O)C(F)(F)F [TCMDC-133111] | -25.75%
c1ccc(-c2nc3ccccc3[nH]2)c(Nc2ccnc3cc(-c4nccs4)ccc23)c1 [TCMDC-138346] | 44.29%
O=C(Cc1c[nH]cn1)Nc1cccc(-c2ccc(-c3nc4cc(F)ccc4[nH]3)s2)c1 [TCMDC-136953] | 5.637%
CN1CCC(NCc2ccc(-c3ccc(S(=O)(=O)NCc4ccccc4)s3)cc2)CC1 [TCMDC-132231] | 68.61%
COc1cc(CCCOc2c(N)nc(N)nc2N)cc(OC)c1OC [TCMDC-131361] | 8.778%
CCOc1ncccc1CN1CCC(N2CCc3cc(NC(=O)c4cc(C)on4)ccc32)C1 (stereo not shown) [TCMDC-135086] | -27.43%
CN(C)c1ccc(C=CC(=O)NC(=O)c2ccccc2O)cc1 [TCMDC-125391] | 21.33%
CN1CCC(NCc2ccc(-c3ccc(Cl)cc3)cc2)CC1 [TCMDC-141355] | 54.41%
